Tau FP inhib – tau fibrillization inhibition (FP); K18 P301L tau heparin fibrillization, Alexa594 FP, 6 h; Potency, µM (top dose mostly 57.7 µM), without a hit: top-dose activity, negative = inhibition, most hits filed as inhibitors; 0.39% of 280,000 active; note: potency is the fitted concentration of half-maximal effect; nearly all actives have a fitted effect of over 55% in size
Target sequence (P10636 561-689 P618L limits assumed): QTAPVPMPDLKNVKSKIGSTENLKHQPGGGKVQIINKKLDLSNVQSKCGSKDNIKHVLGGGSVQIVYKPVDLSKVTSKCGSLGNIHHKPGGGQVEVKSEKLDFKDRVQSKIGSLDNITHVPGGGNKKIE
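Heparin (20 uM) drove fibril formation of recombinant tau K18 P301L, 15 uM unlabeled with 0.24 uM Alexa 594 label, for 6 hr at 37 C in 100 mM sodium acetate pH 7. Fluorescence polarization (555/632 nm) read 1 hr after 30 uM ThT.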
TRb SRC2 PPI – TRbeta-SRC2 interaction inhibition; P10828; TRbeta-SRC2 peptide binding, fluorescence polarization; receptor liganded with 1 µM T3; Potency, µM (top dose mostly 106 µM), inactives show top-dose activity change, negative = inhibition, actives largely listed as inhibitors; 0.065% of 280,000 active;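 note: potency is the fitted concentration of half-maximal effect; plate controls were bound peptide for no effect and peptide without receptor for full effect; nearly all actives have a fitted effect of over 50% in size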
Target sequence (P10828 whole entry, looked up): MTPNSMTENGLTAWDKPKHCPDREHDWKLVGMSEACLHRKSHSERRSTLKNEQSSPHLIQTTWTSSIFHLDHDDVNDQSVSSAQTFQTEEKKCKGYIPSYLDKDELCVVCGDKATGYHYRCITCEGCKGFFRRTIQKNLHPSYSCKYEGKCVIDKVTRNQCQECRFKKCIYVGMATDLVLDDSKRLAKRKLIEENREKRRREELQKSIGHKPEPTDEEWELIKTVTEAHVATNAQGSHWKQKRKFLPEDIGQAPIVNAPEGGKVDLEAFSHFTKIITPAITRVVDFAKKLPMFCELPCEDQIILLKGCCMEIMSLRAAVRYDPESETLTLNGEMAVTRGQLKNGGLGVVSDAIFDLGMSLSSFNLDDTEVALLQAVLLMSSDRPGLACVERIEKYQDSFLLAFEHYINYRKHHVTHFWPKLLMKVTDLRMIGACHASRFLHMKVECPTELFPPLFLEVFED
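Decrease in fluorescence polarization of 20 nM Texas Red SRC2 coactivator peptide flagged inhibition of its binding to 0.6 uM TRb LBD; 1 uM T3 included, incubation 5 hr, ex 555/em 632 nm.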
PNC inhibitor – blocks assembly of the perinucleolar compartment; PC3M PTB-GFP, PNC prevalence imaging, 16 h; stronger effect = lower value; activity change (PNC), negative = inhibition, % at 10 µM; 3.1% of 140,000 active;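 active = readout at or below -70, meaning at least 70% loss of cells showing the perinucleolar compartment, a nuclear body marking cancer cells; inconclusive = readout between -30 and a set limit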;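 note: plate controls were DMSO wells for no effect and camptothecin positive control wells for full effect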
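Read-out is percentage of cells bearing a perinucleolar compartment, from automated 20x imaging of fixed, Hoechst-stained PC3M PTB-GFP cells. Cells were seeded 4 h, then exposed 16 h to compound (23 nl of library stock) in duplicate plates.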
TR SRC2 fluor cs – alters Texas Red total fluorescence, flagging assay interference. AID 1479. 0.29% of 280,000 active. Potency, µM (top dose mostly 106 µM), inactives show at the highest dose fluorescence change, negative = quenching. TRb/SRC2 Texas Red total fluorescence interference; active = well fitted curve in either direction with a large enough effect; inconclusive = small, poorly fitted or top-dose-only effect; note: potency is the fitted concentration of half-maximal effect
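Flags fluorescent or light-absorbing compounds by total fluorescence, S + 2P, at 555 nm excitation and 632 nm emission. Mixture: 20 nM Texas Red SRC2 peptide, 0.6 uM human TRb LBD, 1 uM T3, 5% DMSO; compound exposure 5 h at ambient temperature.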
Tau ThT inhib – blocks human tau fibril formation measured by thioflavin T. P10636. recombinant tau K18 P301L, heparin-induced fibrillization, ThT fluorescence. Potency, µM (highest dose often 57.4 µM), inactives show top-dose activity, negative = inhibition, actives largely listed as inhibitors. 2.1% of 270,000 active. AID 1460; note: potency is the fitted concentration of half-maximal effect; nearly all actives have a fitted effect of over 55% in size
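Using a mix of unlabeled (15 uM) and Alexa 594-labeled (0.24 uM) tau K18 P301L, heparin-triggered fibrillization over 6 hr at 37 C was scored by ThT fluorescence.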
Tau fluor counter – counter-screen for tau fibril formation inhibitors; tau K18 P301L (four-repeat tau fragment) Alexa594 fluorescence, heparin fibrillization; Potency, µM (titrated, usually from 57.7 µM), inactives show at the highest dose activity change, negative = decrease; 0.93% of 280,000 active; AID 1463; note: potency is the fitted concentration of half-maximal effect; nearly all actives have a fitted effect of over 55% in size
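Human K18 P301L tau (15 uM unlabeled plus 0.24 uM Alexa 594-labeled, final) in 100 mM sodium acetate pH 7 was mixed with compound and 20 uM heparin and incubated 6 hr at 37 C.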
The depositor's hits bear a star; ? = inconclusive; . = not tested or not shown; [ ] = another dose, or the depositor's remark. Most compounds without a hit are left out; they make up all but 4.6% or so of the library. Unless noted, calls come from the whole dose curve; as a rule, active = well fitted curve in the direction sought with a large enough effect; inconclusive = small, poorly fitted or top-dose-only effect, or another doubt; inactive = no such curve, though single readings can be large; an effect the other way counts as inactive or inconclusive. Unless noted, % is set by controls: 0 for no effect and ±100 for the full control effect.

SMILES	Tau FP inhib	TRb SRC2 PPI	PNC inhibitor	TR SRC2 fluor cs	Tau ThT inhib	Tau fluor counter
O=c1c2ccccc2nc(SCc2cc([N+](=O)[O-])cc3c2OCOC3)n1-c1ccccc1	15%	-4%[53 µM]	-92*	0%[53 µM]	-4%	-4%
CCOc1ccc(NC(=O)c2nc(S(=O)(=O)Cc3ccccc3F)ncc2Cl)cc1	1%	2%	.	-1%	?	4%
Cc1cc(O)c(C(C)C)cc1N=Nc1ccccc1C(=O)O	-2%	4%	.	-8%	6.3µM*	-23%
COc1ccc(C(=O)c2sc3nc4c(c(C(F)(F)F)c3c2N)CN(C(C)=O)CC4)cc1OC	4%	7%	.	-2%	14µM*	-10%
CCOc1ccc(/C=N/N(C)c2ccccc2)cc1OC	?	-4%	9	-3%	7.9µM*	?
CCOc1ccc(N2C(=O)CC(SC(=NC)Nc3cccc(OC)c3)C2=O)cc1 (stereo not given)	-7%	-7%	.	1%	1%	1%
Cc1cc2c3c(c1)C1(C(=O)N3C(C)(C)CC2C)C(C#N)=C(N)Oc2cc(O)ccc21 (stereo not given)	-9%	3%	-5	1%	-3%	-26%
CNCc1ccccc1Sc1cccc(O)c1	-2%	-3%	?	-2%	3%	0%
CCCc1nnc(-c2ccc(OC)cc2)o1	-15%	1%	?	-6%	?	-15%
O=C(NCc1ccccc1Cl)c1cnc(N2CCOCC2)c2ccccc12	-8%	0%	.	4%	-7%	-16%
CCNc1cc(N2CCN(C3CCCCC3)CC2)c2noc3c2c1C(=O)c1ccccc1-3	0%	-2%	.	0%	?	-23%
CCC/C(C)=N/NC(=O)c1ccccc1O	1%	15%	-5	-7%	-6%	5%
CC(C/C=N/NC(=O)COc1cc(Cl)ccc1Cl)c1ccccc1 (stereo not given)	-3%	-6%	26	-3%	-15%	-4%
CCn1c(COc2ccccc2)nnc1SCC(=O)C(C)(C)C	3%	2%	-97*	4%	7%	1%
N[C@@H](Cc1c[nH]c2ccc(O)cc12)C(=O)O	?	3%	.	-1%	28µM*	?
O=C(/C=C/c1ccccc1Cl)c1ccccc(=O)c1O	?	-3%	3	-1%	14µM*	-25%
COc1cc2[nH]c(=O)c(C(=O)NCCCN3CCOCC3)c(O)c2cc1OC	-8%	4%	.	-6%	-17%	-19%
O=C(Nc1ccc(N2CCCC2)c(S(=O)(=O)Nc2cccc(C(F)(F)F)c2)c1)c1cccs1	7%	2%	78	-1%	-13%	10µM*[quencher]
O=C(/C=C/c1ccco1)NC(=S)Nc1ccccc1N1CCOCC1	-3%	-9%	-109*	-2%	-18%	-28%
O=C(CCc1ccccc1)N1CCN(CCO)CC1	0%	1%	-89*	1%	-8%	-10%
Cc1ccc(C2C3CSCC=C3C(C#N)=C(N)C2(C#N)C#N)cc1 (stereo not given)	?	3%	12	5%	20µM*	-29%
NC(=O)c1sc2nc(N3CCOCC3)c3c(c2c1N)CCCC3	8%	4%	-4	1%	-26%	-24%
O=C(NCCn1cc(SCc2ccccc2Cl)c2ccccc21)c1cccs1	?	11%	.	-6%	-26%	3.2µM*[quencher]
O=C(Nc1cccc([N+](=O)[O-])c1)Nc1cccs1	10%	1%	.	-2%	?	20µM*[quencher]
COc1ccc(NC(=O)C(CC(C)C)NC(=O)C2CCCCC2)cc1 (stereo not given)	-2%	-9%	.	-2%	-5%	-14%
SMILES	Tau FP inhib	TRb SRC2 PPI	PNC inhibitor	TR SRC2 fluor cs	Tau ThT inhib	Tau fluor counter
Cc1nn(-c2ccccc2)c(C)c1/C=N/NC(=O)c1cc(-c2cccc3ccccc23)n[nH]1	?	-3%	38	-3%	?	-23%
[C-]#[N+]/C(C#N)=C\c1cc(C(C)(C)C)c(O)c(C(C)(C)C)c1	?	-3%	.	-3%	25µM*	?
COc1ccc(NC(=O)CSc2nc(-c3ccc(OC)cc3)cc(=O)[nH]2)cc1	-12%	2%	.	-1%	7%	7%
Cc1cc(O)c2c(c1)C(=O)c1cccc(O)c1C2=O	-1%	-9%	14	0%	?	-10%
CCON1C(=O)C(C)(C)N(OCC)C(=O)C1(C)C	1%	8%	.	0%	3%	2%
COC(=O)c1ccc([C@H]2Nc3ccc(S(=O)(=O)Nc4ccc(C)cc4)cc3[C@H]3C=CC[C@H]32)cc1	1%	5%	.	-2%	?	?
O=C(NC1CCCC1)c1c[nH]c2ccc(S(=O)(=O)Nc3cccc(C(F)(F)F)c3)cc2c1=O	10µM*	-7%	.	-1%	11%	?
O=C(CSc1nc(-c2ccc(F)cc2)[nH]c1-c1ccc(F)cc1)Nc1ccc2c(c1)OCCO2	-14%	2%	.	-2%	?	8.9µM*[quencher]
CCN1CCN(c2ncc(C(=O)Nc3ccccc3C(=O)OC)c3ccccc23)CC1	2%	4%	21	-5%	2%	-7%
CCc1cccc(Nc2c3c(nc4ncnn24)CCC3)c1	-11%	7%	.	-1%	-12%	-13%
CCn1nnc(-c2ccccc2NC(=O)c2cc(OC)c(OC)c(OC)c2)n1	4%	-1%	19	1%	-13%	-3%
Cc1cccc(Oc2cc(NC(=O)c3ccccc3)cc([N+](=O)[O-])c2)c1	-9%	-5%	24	-8%	0%	7.1µM*[quencher]
CCOC(=O)N1CCN(C(=S)NC(=O)C2CCCC2)CC1	-12%	-1%	.	-4%	-1%	5%
CC(C)c1ccc(S(=O)(=O)c2cnc(SCC(=O)Nc3cccc(C(F)(F)F)c3)nc2N)cc1	13µM*	15%	.	4%	?	?
CSC(SC)=C(C#N)C(=O)c1ccccc1	14µM*	-8%	.	-3%	20µM*	-19%
O=C(Nc1cccc(C(F)(F)F)c1)c1csc(-c2ccncc2)n1	3%	6%	.	-1%	-5%	-16%
Cc1ccc(S(=O)(=O)CC(=O)Nc2nc3c(C)cccc3s2)cc1	?	-2%	.	0%	-12%	-26%
O=[N+]([O-])c1cc(S(=O)(=O)N2CCCC2)ccc1O	-9%	-5%	?	3%	-10%	-7%
C=CCNc1nc2c3ccccc3n(C(C)=O)c2s1	?	-3%	-17	0%	28µM*	?
CCc1cccc(NC(=O)CSc2ncc3c(n2)-c2ccccc2N(CC)S3(=O)=O)c1	?	1%	.	0%	-13%	?

Screens (PubChem BioAssay)
